Reference: PubChem BioAssay (Tox21)
Values without a mark were called inactive. Inconclusive results are not listed. A call without a number means that no potency is given here. The source made the active and inactive calls. Unless noted, calls follow the shape of the dose curve; as a rule, active = well fitted curve in the direction sought with a large enough effect in the repeat runs; inconclusive = weak or mixed curves; inactive = no such curve, though single readings can be large; an effect the other way counts as inactive or inconclusive.

Assays:
[1] = qHTS assay to identify small molecule agonists of the hypoxia (HIF-1) signaling pathway - cell viability counter screen (AID 1224844; calls by dose curve; also: nearly all actives have a fitted effect of over 50% in size; also: potency is read from the fitted curve at half-maximal effect)
Procedure, shortened: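 ME-180 HRE-bla cells, 2,000/well, 0.5% dialyzed FBS; 5 hr settle, 17 hr compound at 37C/5% CO2; CCF4-AM reporter read first, then CellTiter-Glo luminescence after 30 min RT.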

[2] = qHTS assay to identify small molecule agonists of H2AX (AID 1224845; active = well fitted activation curve with a large enough effect in the signal ratio in the repeat runs, not every such curve was filed as active; the % refers to the signal ratio)
Procedure, shortened: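 Wild-type CHO-K1 cells plated overnight, then exposed 3 hr at 37C to compounds at 15 concentrations (0.76% DMSO). Lysed, then HTRF anti-pH2AX(S139)-cryptate/anti-H2AX-d2 detection after 24 hr at room temperature; emissions 665 and 620 nm.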

[3] = qHTS assay to identify small molecule agonists of the hypoxia (HIF-1) signaling pathway (AID 1224846; active = well fitted activation curve with a large enough effect in the signal ratio in the repeat runs, not every such curve was filed as active; the % refers to the signal ratio)
Procedure, shortened: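 Cell line: CellSensor HRE-bla ME-180; 2,000 cells/well; 0.5% dialyzed FBS; 5 h preincubation; DMSO compound pin transfer; 17 h, 37C, 5% CO2; CCF4-AM added; bla FRET signal scored for activation.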

[4] = qHTS assay to identify small molecule agonists of H2AX - cell viability counter screen (AID 1224847; calls by dose curve; also: top concentration of the series differs between compounds; nearly all actives have a fitted effect of over 30% in size)
Procedure, shortened: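 We seed wild-type CHO-K1 cells overnight, treat them for 3 hr at 37C with compounds in 15-concentration series, and quantify remaining viability by CellTiter-Glo luminescence.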

[5] = qHTS RealTime-Glo MT Cell Viability Assay in HepG2 cells - 24 hour (AID 1224867); also: nearly all actives have a fitted effect of over 50% in size
Procedure, shortened: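 Luminescence read-out: viable HepG2 cells reduce a prosubstrate to a NanoLuc substrate, giving a signal proportional to live cell number. Reads taken at 0, 8, 16, 24, 32 and 40 h of compound exposure at 37 C.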

[6] = A CellTox Green Cytotoxicity Assay to monitor cytotoxicity in HEK293 cells - 0 hour (AID 1224869); also: nearly all actives have a fitted effect of over 50% in size
Procedure, shortened: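 Nonlytic real-time cytotoxicity: HEK293 + CellTox Green reagent plated, 5 h preincubation, pintool compound addition (23 nL in DMSO), 37 C for 40 h, fluorescence measured at successive time points.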

[7] = qHTS RealTime-Glo MT Cell Viability Assay in HepG2 cells - 40 hour (AID 1224870); also: nearly all actives have a fitted effect of over 50% in size
Procedure, shortened: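 HepG2 cells mixed with RealTime-Glo MT reagents (NanoLuc plus cell-permeant prosubstrate) were seeded at 600 cells/well, incubated 5 h at 37 C/5% CO2, then pinned with compounds in DMSO; nonlytic luminescence tracked viability during 40 h treatment.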

[8] = qHTS RealTime-Glo MT Cell Viability Assay in HEK293 cells - 32 hour (AID 1224868); also: nearly all actives have a fitted effect of over 50% in size; also: potency is read from the fitted curve at half-maximal effect
Procedure, shortened: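 Nonlytic real-time viability readout: viable cells convert prosubstrate to NanoLuc substrate, giving luminescence proportional to live cell number. HEK293, 600 cells/well, compound added after 5 h, continuous culture at 37 C.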

[9] = qHTS assay to identify small molecule antagonists of the estrogen related receptor (ERR) signaling pathway from Tox21 library (AID 1224848); also: nearly all actives have a fitted effect of over 50% in size
Procedure, shortened: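 Cells: ERR line, 2,000/well; 6 h preincubation 37 C/5% CO2. Cpd in DMSO via pin tool; 18 h, 37 C. ONE-Glo, 30 min RT, luminescence.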

[10] = qHTS assay to identify small molecule agonists of the estrogen related receptor (ERR) signaling pathway from Tox21 library (AID 1224849; calls by dose curve; also: nearly all actives have a fitted effect of over 15% in size); conditions: ERR reporter cell line, ONE-Glo luciferase, 18 h; at 92.4 µM (top of the series) unless noted
Procedure, shortened: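 ERR cells, 6 h pre-incubation 37 C/5% CO2; cpd in DMSO pinned; 18 h 37 C; ONE-Glo added, 30 min RT; luminescence read. Agonist mode, qHTS.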

CC1(C)C(=O)N(Cl)C(=O)N1Br
Potency [1]: inactive | Potency [2]: inactive | outcome [3]: inactive | Potency [4]: inactive | Potency [5]: inactive | Potency [6]: inactive | Potency [7]: inactive

C=CC(C)(O)CC/C=C(\C)CCC=C(C)C (configuration not stated)
Potency [1]: inactive | Potency [2]: inactive | outcome [3]: inactive | Potency [4]: inactive | Potency [5]: inactive | Potency [8]: inactive | Potency [6]: inactive | Potency [7]: inactive

CC(C)C(=O)OCC(C)(C)C(O)C(C)C (configuration not stated)
Potency [1]: inactive | Potency [2]: inactive | outcome [3]: inactive | Potency [4]: inactive | Potency [5]: inactive | Potency [8]: inactive | Potency [6]: inactive | Potency [7]: inactive

CC1=C(CC(=O)O)c2cc(F)ccc2/C1=C\c1ccc(S(C)(=O)=O)cc1
Potency [1]: inactive | Potency [2]: inactive | Potency [4]: inactive | Potency [9]: inactive | activity change, positive = activation [10]: 5.91% [at 42.5 µM] | Potency [5]: inactive | Potency [8]: inactive | Potency [6]: inactive | Potency [7]: inactive

CC1=CC(=O)CC(C)(C)C1=O
Potency [1]: inactive | Potency [2]: inactive | outcome [3]: inactive | Potency [4]: inactive | Potency [5]: inactive | Potency [6]: inactive | Potency [7]: inactive

CN1CCC[C@@H]1Cc1c[nH]c2ccc(CCS(=O)(=O)c3ccccc3)cc12
Potency [1]: inactive | Potency [2]: inactive | outcome [3]: inactive | Potency [9]: inactive | activity change, positive = activation [10]: -4.97% [at 42.5 µM] | Potency [5]: inactive | Potency [6]: inactive | Potency [7]: inactive

C=CC1CO1 (configuration not stated)
Potency [1]: inactive | Potency [2]: inactive | outcome [3]: inactive | Potency [4]: inactive | Potency [5]: inactive | Potency [6]: inactive | Potency [7]: inactive

OCCN1CCN(CCO)CC1
Potency [1]: inactive | Potency [2]: inactive | outcome [3]: inactive | Potency [4]: inactive | Potency [5]: inactive | Potency [6]: inactive | Potency [7]: inactive

CC/C=C\CCOC(=O)C(C)C
Potency [1]: inactive | Potency [2]: inactive | outcome [3]: inactive | Potency [4]: inactive | Potency [5]: inactive | Potency [6]: inactive | Potency [7]: inactive

CN1CCN(c2c(F)cc3c(=O)c(C(=O)O)cn(CCF)c3c2F)CC1
Potency [1]: inactive | Potency [2]: inactive | outcome [3]: inactive | Potency [4]: inactive | Potency [5]: inactive | Potency [8]: inactive | Potency [6]: inactive | Potency [7]: inactive

Cc1cc2nc(N)sc2cc1C
Potency [1]: inactive | Potency [2]: inactive | outcome [3]: inactive | Potency [5]: inactive | Potency [8]: inactive | Potency [6]: inactive | Potency [7]: inactive

CCCS(=O)c1ccc2nc(NC(=O)OC)[nH]c2c1 (configuration not stated)
Potency [1]: inactive | Potency [2]: inactive | outcome [3]: inactive | Potency [4]: inactive | Potency [5]: inactive | Potency [6]: inactive | Potency [7]: inactive

CC(C)CC(=O)OCc1ccccc1
Potency [1]: inactive | Potency [2]: inactive | outcome [3]: inactive | Potency [4]: inactive | Potency [5]: inactive | Potency [6]: inactive | Potency [7]: inactive

O=C(O)c1cccc(Cl)c1Cl
Potency [1]: inactive | Potency [2]: inactive | outcome [3]: inactive | Potency [4]: inactive | Potency [5]: inactive | Potency [6]: inactive | Potency [7]: inactive

CCCC1CCC(=O)O1 (configuration not stated)
Potency [1]: inactive | Potency [2]: inactive | outcome [3]: inactive | Potency [4]: inactive | Potency [5]: inactive | Potency [8]: inactive | Potency [6]: inactive | Potency [7]: inactive

COc1ccc2nc(NC(=O)Nc3ccccc3)sc2c1
Potency [1]: 19 µM (active) | Potency [2]: inactive | outcome [3]: inactive | Potency [4]: inactive | Potency [5]: inactive | Potency [8]: 5.35 µM (active) | Potency [6]: inactive | Potency [7]: inactive

CC(C)Nc1nc(N)nc(Cl)n1
Potency [1]: inactive | Potency [2]: inactive | outcome [3]: inactive | Potency [4]: inactive | Potency [5]: inactive | Potency [8]: inactive | Potency [6]: inactive | Potency [7]: inactive

COc1ccc(S(=O)(=O)Nc2nnc(CC(C)C)s2)cc1
Potency [1]: inactive | Potency [2]: inactive | Potency [4]: inactive | Potency [5]: inactive | Potency [8]: inactive | Potency [6]: inactive | Potency [7]: inactive

CC1(C)S[C@@H]2[C@H](NC(=O)C(C(=O)O)c3ccccc3)C(=O)N2[C@H]1C(=O)O (some centres not stated)
Potency [1]: inactive | Potency [2]: inactive | Potency [4]: inactive | Potency [9]: inactive | activity change, positive = activation [10]: 8.06% [at 42.5 µM] | Potency [5]: inactive | Potency [8]: inactive | Potency [6]: inactive | Potency [7]: inactive

CO[C@@]1(NC(=O)CSCC#N)C(=O)N2C(C(=O)O)=C(CSc3nnnn3C)CS[C@@H]21
Potency [1]: inactive | Potency [2]: inactive | Potency [4]: inactive | Potency [5]: inactive | Potency [8]: inactive | Potency [6]: inactive | Potency [7]: inactive

Cc1nnc(SCC2=C(C(=O)O)N3C(=O)[C@@H](NC(=O)Cn4cnnn4)[C@H]3SC2)s1
Potency [1]: inactive | Potency [2]: inactive | Potency [4]: inactive | Potency [5]: inactive | Potency [8]: inactive | Potency [6]: inactive | Potency [7]: inactive

NC/C=C/C(=O)O
Potency [1]: inactive | Potency [2]: inactive | Potency [4]: inactive | Potency [9]: inactive | activity change, positive = activation [10]: 6.36% [at 42.5 µM] | Potency [5]: inactive | Potency [8]: inactive | Potency [6]: inactive | Potency [7]: inactive
